High-throughput results from PubChem BioAssay.
Keap1-Nrf2 PPI = disrupts human Keap1 binding to Nrf2 peptide; Q14145; Keap1 Kelch-Nrf2 peptide fluorescence polarization, 1536-well; 340,000 tested, 0.15% active; inhibition, % at 9.4 µM; in the data active means inhibition above about 12%;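 further: human Keap1 Kelch domain with fluorescein labeled Nrf2 9mer peptide probe; higher means more block of Keap1 binding to Nrf2 peptide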
LANA-H2B inh = blocks KSHV LANA binding to histone H2A/H2B. cell-free LANA-H2A/H2B peptide, fluorescence polarization. Q9QR71. 320,000 tested, 0.6% active. inhibition, % (concentration not given with the values); in the data active means inhibition mostly above about 10%, no sharp cut-off; inactive means mostly below about 6.7%
RTF Ca sens inh = cardiac RTF calcium desensitization; IANBD-labeled cardiac RTF, Ca2+ fluorescence; 340,000 tested, 0.12% active; P19429+P45379; inhibition, % at 7.15 µM;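 active means inhibition above the mean inhibition of all tested compounds plus 3 SD, cut at about 17% in these data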;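 further: assay run at fixed EC70 calcium of 1.6 mM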
C-LANA FP = blocks KSHV LANA C-terminal domain binding to DNA; MBP-C-LANA/FAM-LBS DNA binding, fluorescence polarization; inhibition, % at 9 µM; 340,000 tested, 0.078% active; AID 504423;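 active means highest replicate inhibition at or above 60% at 9 µM, even if other replicates fall short; inactive means all replicates below 60% inhibition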
cardiac RTF act = increases calcium sensitivity of human cardiac regulated thin filaments; P19429+P45379; IANBD-labeled TnC RTF fluorescence at EC20 calcium; 0% EC20 calcium, 100% full calcium; activation, % at 7.2 µM; 340,000 tested, 0.24% active; AID 493008;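 active means activation above the mean over all tested compounds plus 3 SD, cut at about 30% in these data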;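 further: rise in fluorescence read as greater calcium sensitivity of cardiac thin filaments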
Keap1 Kelch bind = binds and thermally shifts human Keap1 Kelch domain; shares compounds with Keap1-Nrf2 PPI; Keap1 Kelch thermal shift, delta Tm; active compounds read high; max delta Tm, degrees C; 400 tested, 8% active; AID 651823; in the data active means max delta Tm above about 0.48 degrees C
Dye-only ctr = counter-screen for Keap1 thermal shift hits: dye-only artifacts. shares compounds with Keap1-Nrf2 PPI. Sypro Orange dye-only thermal melt, no protein, delta Tm; top dose 26 µM. delta Tm, degrees C (concentration not given with the values). 140 tested, under 10 active. AID 651858;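 active means at highest dose tested, delta Tm positive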
Of the large screens only hits and unclear results are named; the others gave an inactive call (follow-up assays come after a bar, where shown). An excerpt weighted towards active compounds, which were near 0.99% of everything screened.

S=C1SCN(CC2CC2)CN1CC1CC1	Keap1-Nrf2 PPI 33 | Keap1 Kelch bind inactive
Cc1cccc(NC(=O)CN2CCCCCC2)c1	none
O=c1c2ccccc2c(C=Nc2cccc(S(=O)(=O)NC3=NCCCCC3)c2)c(O)n1Cc1ccccc1	none
O=C(CN1C(=O)NC2(CCCC2)C1=O)Nc1ccc(Cl)cc1F	none
O=c1c2ccccc2sc2ccccc12	none (no result: LANA-H2B inh)
CC(OC(=O)c1ccc([N+](=O)[O-])o1)C(=O)NC1CCCCC1C (stereo unspecified)	Keap1-Nrf2 PPI 21 | Keap1 Kelch bind inactive
Clc1ccc(-c2noc(CN3CCOCC3)n2)cc1	Keap1-Nrf2 PPI 68 (no result: RTF Ca sens inh, C-LANA FP, cardiac RTF act) | Keap1 Kelch bind inactive | Dye-only ctr inactive
CC(=O)N1CCN(S(=O)(=O)c2cccc(C(=O)NNC(=O)c3ccc(Br)cc3)c2)CC1	Keap1-Nrf2 PPI 48, cardiac RTF act 44 (no result: LANA-H2B inh) | Keap1 Kelch bind inactive | Dye-only ctr inactive
O=C(CSc1nc2ccc([N+](=O)[O-])cc2s1)c1ccc2ccccc2c1	none (no result: LANA-H2B inh)
COc1ccc(-n2c(C)cc(/C=C3\C(=N)N4N=C(CC(=O)N5CCOCC5)SC4=NC3=O)c2C)c(OC)c1	none
Cc1ccc(C)c(S(=O)(=O)Nc2ccc(O)c3ccccc23)c1	none
O=C1NC(=O)/C(=C/c2ccccc2Cl)N1	Keap1-Nrf2 PPI 112 | Keap1 Kelch bind inactive
CCOc1ccc(Cl)cc1CNc1nnnn1CC	none
Cc1ccc(S(=O)(=O)Nc2cc(C(C(=O)OC(C)C)C(=O)C(F)(F)F)c(O)c3ccccc23)c(C)c1 (stereo unspecified)	Keap1-Nrf2 PPI 51 | Keap1 Kelch bind 10
CC(C)Cn1c(N)c(C(=O)CSc2nnc(-c3ccco3)n2C)c(=O)n(C)c1=O	Keap1-Nrf2 PPI 68 (no result: C-LANA FP) | Keap1 Kelch bind inactive
O=[N+]([O-])c1cccc(-c2ccc(C(=S)N3CCOCC3)o2)c1	none
C=C(C)C(=O)Nc1cccc(C2=NOC3(C2)C[C@@H](C(N)=O)N(C(=O)C(=C)C)C3)c1 (stereo partly specified)	none
O=C(c1ccccc1)c1ccc(O)cc1O	Keap1-Nrf2 PPI 59, LANA-H2B inh 45, C-LANA FP 103, cardiac RTF act 157 | Keap1 Kelch bind inactive
Cc1cc(=O)oc2cc3oc(=O)cc(C)c3cc12	none
O=C(Nc1ccccc1F)c1ccc([N+](=O)[O-])s1	none
COc1ccccc1N1CC(C(=O)Nc2ccc(N3CCOCC3)cc2)CC1=O (stereo unspecified)	none
COc1ccc(NC(=O)C(=O)NNC(=O)C(C)Oc2ccc(Cl)cc2Cl)cc1 (stereo unspecified)	none
CC1(C)CC(=O)C2=C(C1)OC1=C(C2)C(=O)CC(C)(C)C1	Keap1-Nrf2 PPI 21 | Keap1 Kelch bind inactive
O=C(Cc1ccc(S(=O)(=O)N2CCCC2)s1)Nc1nc2c(s1)CCCC2	Keap1-Nrf2 PPI 13 | Keap1 Kelch bind inactive | Dye-only ctr inactive
CCN(C(=O)CN1c2ccccc2CC1C)c1c(N)n(Cc2ccccc2)c(=O)[nH]c1=O (stereo unspecified)	none
Cc1ccc(S(=O)(=O)Nc2cccc(S(=O)(=O)Nc3ccccc3C(=O)O)c2)c(C)c1	Keap1-Nrf2 PPI 16 | Keap1 Kelch bind 1.1
CC(C)c1ccc(N(C(=O)c2csnn2)C(C(=O)NC2CCCC2)c2ccncc2)cc1 (stereo unspecified)	none
CCN(CC)c1ccc2cc(S(=O)(=O)c3ccc(Cl)cc3)c(=O)oc2c1	Keap1-Nrf2 PPI 33, LANA-H2B inh 39, cardiac RTF act 253 | Keap1 Kelch bind inactive | Dye-only ctr inactive
C=CCn1c(Sc2ncc([N+](=O)[O-])s2)n[nH]c1=O	Keap1-Nrf2 PPI 19 | Keap1 Kelch bind inactive | Dye-only ctr inactive
CC(C)C1OC2(C)OC(=N)C1(C#N)C(C#N)(C#N)C2c1ccccc1 (stereo unspecified)	Keap1-Nrf2 PPI 21, C-LANA FP 94 | Keap1 Kelch bind inactive | Dye-only ctr inactive
CCCc1nnc(NC(=O)CCC(=O)NC2CCCCC2)s1	none
COC(=O)C(C)Oc1ccc(Oc2nc(Cl)ccc2Cl)cc1 (stereo unspecified)	none
Cc1ccc(S(=O)(=O)Nc2ccc(O)c3ccccc23)c(C)c1	Keap1-Nrf2 PPI 12 | Keap1 Kelch bind 1.2
N#C/C(=C\c1ccc(O)cc1)C(=O)N1CCCC1	none
COc1cccc(C2=CC(c3cccs3)n3nnnc3N2)c1 (stereo unspecified)	Keap1-Nrf2 PPI 15 | Keap1 Kelch bind inactive
